Experimental data as given in PubChem BioAssay.
“And” between values parts separate entries of the source, which are not always exact repeats. Identical values can stand only once. Records with an inconclusive call do not appear. The source made the active and inactive calls.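 Rule for the calls, unless noted: active = at least 20% inhibition of 6-phosphogluconate dehydrogenase activity; inactive = the rest.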

Columns and labels:
[1] = biological target: 6-phosphogluconate dehydrogenase, decarboxylating (Homo sapiens) (UniProt P52209); test: 6PGD enzyme inhibitors, primary screen, biochemical, human, recombinant enzyme, NADPH absorbance (AID 1159550); settings: recombinant 6PGD, NADPH absorbance 341 nm; at 10 µM; stronger effect = higher value
[2] = biological target: NAD(+) hydrolase SARM1 (Homo sapiens) (UniProt Q6SZW1); test: SARM1 TIR NADase inhibitors, cell lysate, NAD-Glo luminescence (AID 1508614;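 active = compound whose remaining NAD level is above about 45 nM, limit read from the data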;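 note: higher remaining NAD means stronger inhibition of SARM1 NADase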); settings: SAM-TIR HEK293T lysate NADase, at 1 µM, stronger effect = higher value
[3] = biological target: Mitogen-activated protein kinase 7 (Homo sapiens) (UniProt Q13164); test: ERK5 transactivation activators in reporter cells, primary screen, cell-based, HTS (AID 1508626;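 active = luciferase signal above three times the same-plate solvent-only control wells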;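 note: luciferase driven by Gal4-ERK5 fusion binding five Gal4 sites before minimal TATA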); settings: HeLa Gal4-ERK5 transactivation, 18 h, at 5 µM, stronger effect = higher value
[4] = liver-stage malaria parasite growth inhibition, primary screen, cell-based, HepG2, luciferase luminescence, HepG2 viability (AID 624349; in the data active = parasite load remaining mostly below about 12%, no sharp cut-off; inactive = mostly above about 10%;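 note: 100% = mean of DMSO negative control wells on the same plate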); settings: P. berghei liver stage in HepG2, luciferase luminescence, concentration not given here; parasite load remaining: stronger effect = lower value; viability: measured here: HepG2 viability without parasites
[5] = sensitizers of A549 cells to miR-34 induction, primary screen, imaging, A549 dox-inducible miR-34, nuclei and caspase counts (AID 1347080;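 active = compounds whose cell count with miR-34 switched on is under 0.7 times the count with it off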); settings: A549 miR-34 inducible, Hoechst nuclei count, 48 h
[6] = biological target: ATP-dependent translocase ABCB1 (Homo sapiens) (UniProt P08183); test: MDR1 (ABCB1) efflux transporter inhibition, cell-based (AID 377; in the data active = fluorescence slope change above about 50%); settings: MDR1-expressing cells, fluorescent substrate accumulation slope; stronger effect = higher value; concentration not given here
[7] = hESC survival regulators, cell-based (AID 493140; call rule not given here;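 note: cells exposed to compounds for four days before counting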); settings: human embryonic stem cell survival screen; stronger effect = higher value
[8] = stronger effect = lower value, cell number ratio, induced over uninduced
[9] = measured here: relative caspase fold change +Dox/-Dox
[10] = measured here: total cells with miR-34 induction, stronger effect = lower value
[11] = measured here: total cells without miR-34 induction

Chain of Mitogen-activated protein kinase 7 (Homo sapiens) (Q13164 whole entry, looked up, the tested form may be a part): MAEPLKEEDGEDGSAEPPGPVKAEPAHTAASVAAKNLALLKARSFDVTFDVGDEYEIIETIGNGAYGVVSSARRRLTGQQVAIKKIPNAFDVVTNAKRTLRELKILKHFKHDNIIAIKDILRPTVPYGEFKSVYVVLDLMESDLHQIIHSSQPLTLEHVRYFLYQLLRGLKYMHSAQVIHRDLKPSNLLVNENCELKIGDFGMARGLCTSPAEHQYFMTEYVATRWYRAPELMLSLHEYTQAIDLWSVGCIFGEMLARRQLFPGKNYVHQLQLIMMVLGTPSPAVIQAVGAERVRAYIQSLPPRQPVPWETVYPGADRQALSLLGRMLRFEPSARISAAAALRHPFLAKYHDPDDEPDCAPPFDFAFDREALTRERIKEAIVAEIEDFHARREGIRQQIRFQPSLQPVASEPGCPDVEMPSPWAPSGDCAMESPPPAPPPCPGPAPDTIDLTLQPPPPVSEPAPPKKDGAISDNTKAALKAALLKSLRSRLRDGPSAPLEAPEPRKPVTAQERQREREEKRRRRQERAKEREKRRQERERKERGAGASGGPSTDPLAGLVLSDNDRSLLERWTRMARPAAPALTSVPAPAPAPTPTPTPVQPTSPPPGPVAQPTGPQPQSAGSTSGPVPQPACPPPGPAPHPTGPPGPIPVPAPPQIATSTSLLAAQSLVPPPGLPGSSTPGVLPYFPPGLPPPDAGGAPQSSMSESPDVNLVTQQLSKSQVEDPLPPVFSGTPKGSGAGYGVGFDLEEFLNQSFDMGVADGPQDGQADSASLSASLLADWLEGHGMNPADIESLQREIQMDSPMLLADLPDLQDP
Chain of NAD(+) hydrolase SARM1 (Homo sapiens) (Q6SZW1 whole entry, looked up, the tested form may be a part): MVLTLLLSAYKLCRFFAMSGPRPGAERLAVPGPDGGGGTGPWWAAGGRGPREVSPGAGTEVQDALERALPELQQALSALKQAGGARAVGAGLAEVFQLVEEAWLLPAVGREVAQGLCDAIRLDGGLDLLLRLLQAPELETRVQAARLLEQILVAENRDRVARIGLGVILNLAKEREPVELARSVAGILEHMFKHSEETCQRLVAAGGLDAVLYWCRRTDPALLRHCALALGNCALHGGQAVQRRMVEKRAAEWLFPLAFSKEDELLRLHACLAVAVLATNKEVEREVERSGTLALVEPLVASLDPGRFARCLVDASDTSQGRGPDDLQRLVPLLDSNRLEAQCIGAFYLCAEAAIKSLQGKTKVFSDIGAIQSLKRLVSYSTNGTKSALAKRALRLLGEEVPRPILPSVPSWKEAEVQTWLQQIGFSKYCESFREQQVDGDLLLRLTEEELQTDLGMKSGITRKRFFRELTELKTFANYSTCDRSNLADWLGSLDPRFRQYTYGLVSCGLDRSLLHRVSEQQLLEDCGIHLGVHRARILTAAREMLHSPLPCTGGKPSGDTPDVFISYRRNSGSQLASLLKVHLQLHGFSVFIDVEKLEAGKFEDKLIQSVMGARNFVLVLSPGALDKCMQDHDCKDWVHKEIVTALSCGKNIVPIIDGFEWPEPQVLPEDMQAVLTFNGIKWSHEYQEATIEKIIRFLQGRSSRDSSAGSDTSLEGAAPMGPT
Chain of 6-phosphogluconate dehydrogenase, decarboxylating (Homo sapiens) (P52209 whole entry, looked up): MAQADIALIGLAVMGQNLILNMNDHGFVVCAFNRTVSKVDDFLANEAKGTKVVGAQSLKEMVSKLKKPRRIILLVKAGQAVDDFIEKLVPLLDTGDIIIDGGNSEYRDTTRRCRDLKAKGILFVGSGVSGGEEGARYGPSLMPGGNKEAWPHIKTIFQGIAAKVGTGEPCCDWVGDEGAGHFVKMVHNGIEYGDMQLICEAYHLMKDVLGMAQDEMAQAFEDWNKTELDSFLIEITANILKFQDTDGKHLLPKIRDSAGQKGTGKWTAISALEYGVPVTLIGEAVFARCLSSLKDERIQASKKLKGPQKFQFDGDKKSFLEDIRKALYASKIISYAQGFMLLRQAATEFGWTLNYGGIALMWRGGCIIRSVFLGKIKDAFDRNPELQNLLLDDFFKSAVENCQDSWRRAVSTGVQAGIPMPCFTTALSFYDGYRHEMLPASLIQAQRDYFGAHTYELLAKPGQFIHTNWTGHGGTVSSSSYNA
Chain of ATP-dependent translocase ABCB1 (Homo sapiens) (P08183 whole entry, looked up): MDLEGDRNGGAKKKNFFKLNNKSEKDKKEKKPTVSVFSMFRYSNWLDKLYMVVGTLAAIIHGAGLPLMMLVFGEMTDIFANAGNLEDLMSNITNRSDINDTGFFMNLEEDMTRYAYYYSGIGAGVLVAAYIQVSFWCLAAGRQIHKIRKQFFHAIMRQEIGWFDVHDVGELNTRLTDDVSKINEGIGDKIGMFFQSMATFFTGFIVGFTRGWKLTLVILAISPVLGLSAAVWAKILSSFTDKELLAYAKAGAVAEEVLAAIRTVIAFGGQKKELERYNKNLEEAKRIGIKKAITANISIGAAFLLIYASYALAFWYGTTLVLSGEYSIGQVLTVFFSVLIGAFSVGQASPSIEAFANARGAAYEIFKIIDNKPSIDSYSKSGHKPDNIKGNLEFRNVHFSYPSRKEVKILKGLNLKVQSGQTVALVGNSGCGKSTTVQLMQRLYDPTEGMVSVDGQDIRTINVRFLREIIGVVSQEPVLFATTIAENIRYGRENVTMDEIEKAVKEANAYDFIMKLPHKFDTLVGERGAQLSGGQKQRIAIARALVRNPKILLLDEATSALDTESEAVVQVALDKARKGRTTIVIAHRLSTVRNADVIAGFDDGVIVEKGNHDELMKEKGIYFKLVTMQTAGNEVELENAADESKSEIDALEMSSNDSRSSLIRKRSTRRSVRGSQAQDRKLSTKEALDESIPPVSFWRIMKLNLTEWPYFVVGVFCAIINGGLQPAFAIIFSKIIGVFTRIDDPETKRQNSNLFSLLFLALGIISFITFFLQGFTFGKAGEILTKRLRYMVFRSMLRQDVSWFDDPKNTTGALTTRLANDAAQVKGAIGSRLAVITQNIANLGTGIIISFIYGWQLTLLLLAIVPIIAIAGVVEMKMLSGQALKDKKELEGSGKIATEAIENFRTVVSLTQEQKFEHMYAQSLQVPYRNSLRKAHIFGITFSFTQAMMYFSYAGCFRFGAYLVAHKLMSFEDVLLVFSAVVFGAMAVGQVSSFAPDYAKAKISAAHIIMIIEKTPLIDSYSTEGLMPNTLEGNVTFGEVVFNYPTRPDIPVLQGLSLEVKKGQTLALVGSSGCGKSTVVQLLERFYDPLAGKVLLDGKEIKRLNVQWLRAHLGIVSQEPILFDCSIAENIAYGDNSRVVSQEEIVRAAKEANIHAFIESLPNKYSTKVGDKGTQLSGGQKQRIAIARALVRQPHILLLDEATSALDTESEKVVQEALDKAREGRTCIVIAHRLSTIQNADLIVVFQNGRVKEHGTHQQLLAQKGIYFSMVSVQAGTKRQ

Compound: NC[C@H]1O[C@H](O[C@H]2[C@H](O[C@@H]3O[C@H](CO)[C@@H](O)[C@H]3O)[C@@H](O)[C@H](N)C[C@@H]2N)[C@H](N)[C@@H](O)[C@@H]1O
- inhibition [1]: -2.01% (inactive)
- remaining NAD [2]: 10 nM (inactive)
- luciferase signal [3]: 40 AU (inactive)

Compound: CC[C@H]1OC(=O)[C@H](C)C(=O)[C@H](C)[C@@H](O[C@@H]2O[C@H](C)C[C@H](N(C)C)[C@H]2O)[C@](C)(OC)C[C@@H](C)C(=O)[C@H](C)[C@H]2N(CCCCn3cnc(-c4cccnc4)c3)C(=O)O[C@]12C
- inhibition [1]: -10.3% (inactive)
- remaining NAD [2]: 10 nM (inactive)
- luciferase signal [3]: 48 AU (inactive)

Compound: CCCCCC(=O)O[C@]1(C(C)=O)CC[C@H]2[C@@H]3CCC4=CC(=O)CC[C@]4(C)[C@H]3CC[C@@]21C
- inhibition [1]: -2.17% (inactive)
- remaining NAD [2]: 10 nM (inactive)
- luciferase signal [3]: 44 AU (inactive)

Compound: COC(=O)CCCOc1ccc(Cl)cc1Cl
- inhibition [1]: -8.02% (inactive)
- luciferase signal [3]: 60 AU (inactive)

Compound: CC(=O)[C@@]1(O)CC[C@H]2[C@@H]3C=C(Cl)C4=CC(=O)[C@@H]5C[C@@H]5[C@]4(C)[C@H]3CC[C@@]21C
- inhibition [1]: 3.58% (inactive)
- remaining NAD [2]: 10 nM (inactive)
- luciferase signal [3]: 32 AU (inactive)

Compound: CC(=O)N[C@@H](CC(=O)O)C(=O)O
- parasite load remaining [4]: 117% (inactive)
- viability [4]: 106%
- inhibition [1]: 3.38% (inactive)
- fold change [5, 8]: 0.841 (inactive)
- fold change [5, 9]: 1.57
- cell count [5, 10]: 8620
- cell count [5, 11]: 10300

Compound: C[C@H]1[C@H]2CC[C@H]3[C@@H]4CC=C5C[C@@H](N(C)C)CC[C@]5(C)[C@H]4CC[C@]23CN1C
- fluorescence slope change [6]: 56.7% (active)
- survival [7]: 4.83 (inactive)
- parasite load remaining [4]: 168% (inactive) and 68.7% (inactive)
- viability [4]: 102% and 76.1%
- inhibition [1]: 13.8% (inactive)
- fold change [5, 8]: 0.82 (inactive)
- fold change [5, 9]: 1.54
- cell count [5, 10]: 8300
- cell count [5, 11]: 10100
- luciferase signal [3]: 40 AU (inactive)

Compound: CC(C)C[C@@H]1NC(=O)[C@H](CCCN)NC(=O)[C@H](C(C)C)NC(=O)[C@H](Cc2ccc(O)cc2)N[C@@H](CCC(=O)O)C(=O)N[C@@H](CC(N)=O)C(=O)[C@@H](Cc2ccccc2)NC(=O)[C@H](Cc2ccccc2)NC(=O)[C@@H]2CCCN2C(=O)[C@@H](Cc2ccccc2)NC1=O
- inhibition [1]: 2.66% (inactive)
- remaining NAD [2]: 10 nM (inactive)

Compound: Nc1nc(N)c2nc(CNc3ccc(C(=O)N[C@@H](CCC(=O)O)C(=O)O)cc3)cnc2n1
- inhibition [1]: -4.2% (inactive)
- remaining NAD [2]: 10 nM (inactive)

Compound: CC(=O)O[C@]1(C)CC[C@@]23C[C@@H]1C(C)(C)[C@@H]2CC[C@H]3C
- inhibition [1]: 13.3% (inactive)
- luciferase signal [3]: 56 AU (inactive)

Compound: C[C@@H]1O[C@@H](Oc2c(-c3ccc(O)c(O)c3)oc3cc(O)cc(O)c3c2=O)[C@H](O)[C@H](O)[C@H]1O
- inhibition [1]: -14.2% (inactive)
- luciferase signal [3]: 52 AU (inactive)

Compound: COc1c(O)cc2c(-c3ccccc3)cc(=O)oc2c1OC
- inhibition [1]: -3.61% (inactive)
- luciferase signal [3]: 48 AU (inactive)

Compound: CC(C)c1c(O)ccc2c1CCC1[C@@](C)(C=O)CCC[C@]21C (stereo not given in full)
- inhibition [1]: -10.2% (inactive)
- luciferase signal [3]: 16 AU (inactive)

Compound: COc1ccc(-c2cc(=O)c3cc(OC)ccc3o2)cc1
- inhibition [1]: -2.36% (inactive)
- luciferase signal [3]: 40 AU (inactive)

Compound: CC(C)=CCc1c2c(c(O)c3c(=O)c(O)c(-c4ccccc4)oc13)C=CC(C)(C)O2
- inhibition [1]: -4.34% (inactive)
- luciferase signal [3]: 64 AU (inactive)

Compound: C[C@H](CCC(=O)O)[C@H]1CC[C@H]2[C@@H]3[C@H](O)C[C@@H]4C[C@H](O)CC[C@]4(C)[C@H]3C[C@H](O)[C@]12C
- inhibition [1]: -7.09% (inactive)
- luciferase signal [3]: 28 AU (inactive)

Compound: C=C1C2CCC3(C)C(c4ccoc4)OC(=O)CC13OC1CC(OC(C)=O)C(C)(C)C(CC(=O)OC)C12C (stereo not given)
- inhibition [1]: 5.49% (inactive)
- luciferase signal [3]: 56 AU (inactive)

Compound: COC1=C[C@@H](C)[C@@H]2C[C@H]3OC(=O)C[C@H]4C(C)=C(OC)C(=O)[C@H]([C@@]2(C)C1=O)[C@@]34C
- inhibition [1]: -9.87% (inactive)
- luciferase signal [3]: 40 AU (inactive)

Compound: COC(=O)C[C@H]1C(C)(C)[C@H](OC(C)=O)[C@@H]2CC3=C4CC(=O)O[C@@H](c5ccoc5)[C@]4(C)CC[C@@H]3C1(C)C2=O
- inhibition [1]: 7.02% (inactive)
- luciferase signal [3]: 24 AU (inactive)

Compound: CC(=O)Oc1c(-c2ccccc2)oc2c(CC=C(C)C)c3c(c(OC(C)=O)c2c1=O)C=CC(C)(C)O3
- inhibition [1]: 7.48% (inactive)
- luciferase signal [3]: 40 AU (inactive)

Compound: COc1cc(/C=C/CO)ccc1O
- inhibition [1]: 17.3% (inactive)
- luciferase signal [3]: 96 AU (inactive)

Compound: CC1=C(/C=C/C(C)=C/C=C/C(C)=C/C=C/C=C(C)/C=C/C=C(C)/C=C/C2=C(C)C(=O)[C@@H](O)CC2(C)C)C(C)(C)C[C@H](O)C1=O
- inhibition [1]: -11.7% (inactive)
- luciferase signal [3]: 48 AU (inactive)

Compound: CC1(C)[C@@H](O)CC[C@]2(C)[C@H]3C(=O)C=C4[C@H]5C[C@@](C)(C(=O)O)CC[C@]5(C)CC[C@@]4(C)[C@]3(C)CC[C@@H]12
- inhibition [1]: -38.1% (inactive)
- luciferase signal [3]: 24 AU (inactive)

Compound: CC(C)[C@@H](C)/C=C/[C@@H](C)[C@H]1CC[C@H]2C3=CC=C4C[C@@H](O)CC[C@]4(C)[C@H]3CC[C@]12C
- inhibition [1]: -7.51% (inactive)
- luciferase signal [3]: 96 AU (inactive)
